Records with an inconclusive call do not appear. Activity calls are given as the source filed them. Calls come from the whole dose curve.
Molecular target: Polyunsaturated fatty acid lipoxygenase ALOX15 (Homo sapiens) (UniProt P16050)
Assay: Inhibitors of 12-hLO (12-human lipoxygenase): 15hLO-1 Cuvette-Based Inhibition Counterscreen Assay for 12hLO Followup Compounds
Conditions: purified 15hLO-1, UV 234 nm product formation
Procedure: Human lipoxygenase 15hLO-1 is a member of the closely related lipoxygenase family of enzymes which catalyze the site-specific oxidation of arachidonic acid to various hormone precursor molecules and as such is a candidate for drug development in a variety of disease areas, such as cancer and inflammation. The enzyme activity of 15hLO-1 was determined by a direct measurement of product formation by monitoring the absorbance at 234 nm in a 2 mL cuvette. IC50 values of inhibitors were obtained by measuring the enzymatic rate at a variety of concentrations (Carroll et al, Segraves et al). A purified preparation of human 15hLO-1 was supplied by Professor Ted Holman, University of California, Santa Cruz. This assay was run against 12hLO followup compounds with the goal of identifying selective 12hLO inhibitors. Assay Provider: Holman, T.R., University of California, Santa Cruz Screening Center PI: Austin, Christopher P. Screening Center: NIH Chemical Genomics Center
For control experiments, 2 mL of substrate buffer (10 uM arachidonic acid / 25 mM HEPES / 0.01% (v/v) Triton X-100, pH 8.0) was aliquoted in a cuvette with a magnetic stir bar. After equilibrium was ensured, an aliquot of inhibitor solvent was added (DMSO), and equilibrium was once again assured. The reaction was started by adding enzyme to the cuvette and the reaction was followed until completed. The inhibition experiments were performed as above, except the actual inhibitory compound was added instead of vehicle. To achieve an IC50, typically 5 concentrations of the inhibitor were studied. If the inhibitor concentration was constant, then five different reaction volumes were used. Step \ Parameter \ Value \ Description 1; UV-Vis; 234 nm; Equilibration 2; Reagent; 2 mL; Substrate buffer 3; UV-Vis; 234 nm; Equilibration 4; Reagent; varies; Compound 5; UV-Vis; 234 nm; Equilibration 6; Reagent; 50-200 nM; Enzyme 12-hLO 7; UV-Vis; 234 nm; Enzymatic reaction Step \ Notes 1; Blank cuvette to air. 2; 10 uM AA, 25 mM HEPES, 0.01% Triton X-100, pH 8. 3; No change in absorbance ensured. 4; Compound vehicle or compound in various concentrations depending on potency. 5; No change in absorbance ensured. 6; Enzyme concentration to achieve reaction rate between 0.02 and 0.04 AU/s. 7; Enzymatic reaction visualized until completion.

Sequence of Polyunsaturated fatty acid lipoxygenase ALOX15 (Homo sapiens) (P16050 whole entry, looked up): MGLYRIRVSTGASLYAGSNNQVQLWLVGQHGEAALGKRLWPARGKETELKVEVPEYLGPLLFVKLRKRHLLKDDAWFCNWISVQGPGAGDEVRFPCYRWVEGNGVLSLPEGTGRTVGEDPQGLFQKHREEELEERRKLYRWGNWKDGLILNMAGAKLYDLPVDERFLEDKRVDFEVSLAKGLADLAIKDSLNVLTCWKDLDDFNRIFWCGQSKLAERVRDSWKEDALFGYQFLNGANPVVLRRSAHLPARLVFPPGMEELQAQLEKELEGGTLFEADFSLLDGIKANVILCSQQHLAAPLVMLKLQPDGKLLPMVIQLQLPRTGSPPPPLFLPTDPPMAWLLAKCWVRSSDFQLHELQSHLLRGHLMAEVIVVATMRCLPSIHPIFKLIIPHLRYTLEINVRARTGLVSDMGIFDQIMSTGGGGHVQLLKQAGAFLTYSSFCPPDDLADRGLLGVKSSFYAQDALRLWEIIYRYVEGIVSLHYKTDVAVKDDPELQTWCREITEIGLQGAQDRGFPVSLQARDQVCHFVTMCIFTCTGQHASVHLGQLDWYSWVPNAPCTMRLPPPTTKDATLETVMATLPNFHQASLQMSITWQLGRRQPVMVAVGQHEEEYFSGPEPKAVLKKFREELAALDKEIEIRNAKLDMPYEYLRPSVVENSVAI

Row | Structure (SMILES) | Potency | outcome
1 | CSc1ccc(S(=O)(=O)Nc2ccc(S(=O)(=O)Nc3ccc(C)cc3)cc2)cc1 | 45 µM (active) | –
2 | O=C(CSc1n[nH]c(-c2ccccc2)n1)c1ccc(O)c(O)c1 | 5.77 µM (active) | –
3 | Cc1ccc(C(=O)Nc2nnc(-c3ccco3)o2)cc1 | – | inactive
4 | COc1ccc(-c2n[nH]c(C)c2-c2ccc(Cl)cc2)c(O)c1 | 3.51 µM (active) | –
5 | Oc1ccc(-c2csc(-c3ccccc3)n2)cc1O | 0.67 µM (active) | –
6 | Oc1ccccc1-c1cc(-c2cccc(F)c2)n[nH]1 | 4.81 µM (active) | –
7 | CCOc1ccc(-c2[nH]ncc2Oc2cccc(OC)c2)c(O)c1 | 2.96 µM (active) | –
8 | Cc1ccc(NC(=O)Nc2cccs2)c(Cl)c1 | 58.8 µM (active) | –
9 | CCCOC(=O)c1ccc(Oc2cn[nH]c2-c2ccc(OC)cc2O)cc1 | 13.1 µM (active) | –
10 | COc1ccc(Cc2nc(C(=O)Nc3ccc(OC)cc3)cs2)cc1 | 8.84 µM (active) | –
11 | CC(Oc1ccc(Cl)cc1Cl)C(=O)NC1=NN(c2ccccc2)C(=O)C1 (stereo not given) | 65 µM (active) | –
12 | CC1=NN(c2ccc(Cl)cc2)C(=O)C1C(c1ccccc1O)c1c(C)[nH]n(-c2ccc(Cl)cc2)c1=O (stereo not given) | 20 µM (active) | –
13 | Oc1ccc(-c2nc(-c3ccc(O)c(O)c3)cs2)cc1 | 0.61 µM (active) | –
14 | O=C1c2ccccc2NC(c2ccc(Cl)cc2Cl)N1O (stereo not given) | 37.4 µM (active) | –
15 | CCc1cc(-c2[nH]ncc2-c2ccc3c(c2)OCO3)c(O)cc1O | 4.01 µM (active) | –
16 | O=C(/C=C/c1ccc(O)c(O)c1)c1ccc(S(=O)(=O)N2CCCCCC2)cc1 | 1.31 µM (active) | –
17 | CCCOC(=O)c1ccc(Oc2c(-c3ccc(O)cc3O)n[nH]c2C)cc1 | 6.81 µM (active) | –
18 | COc1ccc(NC2=NCC(Cc3ccc(Br)cc3)S2)cc1 (stereo not given) | 8.89 µM (active) | –
19 | CCOC(=O)Cc1cc(=O)n(-c2nc3ccccc3s2)[nH]1 | – | inactive
20 | Cc1[nH]nc(-c2ccc(O)cc2O)c1-c1ccc(Cl)cc1 | 9.99 µM (active) | –

Row | Structure (SMILES) | Potency | outcome
21 | COc1cc(CNc2ccc(O)cc2)cc(Br)c1OCc1ccccc1F | – | inactive
22 | COc1cccc(-c2cnc(NCc3cc(Cl)ccc3O)n2C)c1 | 32.9 µM (active) | –
23 | Cc1cc(Cl)cc(Cl)c1OCC(=O)NCc1ccco1 | 88.6 µM (active) | –
24 | c1ccc(-c2nc(NCc3cccnc3)c3oc4ccccc4c3n2)cc1 | 31 µM (active) | –
25 | Cc1[nH]nc(-c2ccc(O)cc2O)c1Oc1ccccc1 | 15.6 µM (active) | –
26 | Cc1cccnc1NCc1ccc(O)c2ncccc12 | 23.9 µM (active) | –
27 | Oc1ccccc1-c1cc(-c2ccc3c(c2)OCCO3)n[nH]1 | 2.55 µM (active) | –
28 | Oc1ccc(Cl)cc1-c1cc(-c2ccco2)[nH]n1 | 2.03 µM (active) | –
29 | Oc1ccccc1-c1cc(-c2ccccc2Cl)[nH]n1 | 1.62 µM (active) | –
30 | CCOC(=O)CNC(c1ccccc1)c1cc(Br)ccc1NC(=O)CCN1CCOCC1 (stereo not given) | – | inactive
31 | COc1ccc(C(Nc2ccccn2)c2c(NC(=O)c3ccco3)sc(C)c2C)cc1 (stereo not given) | 62.7 µM (active) | –
32 | O=C(NC(=S)Nc1ccccc1N1CCCC1)c1ccc([N+](=O)[O-])cc1 | – | inactive
33 | Cc1oc2c(O)c(O)ccc2c(=O)c1-c1cnn(-c2ccccc2)c1 | 18.9 µM (active) | –
34 | Oc1ccc(CN2CCCc3ccccc32)c2cccnc12 | 81.3 µM (active) | –
35 | CCc1ccc(S(=O)(=O)/N=C2/C=C(Sc3ncn[nH]3)C(=O)c3ccccc32)cc1 | 9.52 µM (active) | –
36 | Cc1ccc(S(=O)(=O)Nc2nc(C)c(NC(=O)Nc3ccc(Cl)cc3Cl)s2)cc1 | – | inactive
37 | Cc1ccc(C(=O)Nc2nnc(-c3ccco3)o2)cc1C | – | inactive
38 | CCc1cc(-c2n[nH]c(C)c2Oc2ccc(C(C)C)cc2)c(O)cc1O | 3.87 µM (active) | –
39 | Oc1ccc(C2=Nn3c(nnc3-c3ccco3)SC2)cc1O | 39.1 µM (active) | –
40 | Cc1ccc(S(=O)(=O)Nc2ccc(NC(=O)Nc3cccc(C(F)(F)F)c3)cc2)cc1 | 31.5 µM (active) | –

From PubChem BioAssay AID493220 (National Center for Advancing Translational Sciences (NCATS), 2011)
